Experimental findings from PubChem BioAssay (NCATS) are described below.

The structures appear in SMILES notation. Several values for one entry are separate records, joined by “and”; a condition that tells them apart may be missing. Identical values can stand only once. Results filed as inconclusive are left out. The source holds several records for some structures; these can differ, active in one and inactive in another. Activity calls are given as the source filed them. Calls come from the whole dose curve; as a rule, active = well fitted inhibition curve with a large enough effect; inconclusive = small, poorly fitted or top-dose-only effect; inactive = no such curve, though single readings can be large or run the other way.
% is set by controls: 0 for no effect and ±100 for the full control effect; potency is the fitted concentration of half-maximal effect.

Chain of Cytochrome P450 2C19 (Homo sapiens) (P33261 whole entry, looked up): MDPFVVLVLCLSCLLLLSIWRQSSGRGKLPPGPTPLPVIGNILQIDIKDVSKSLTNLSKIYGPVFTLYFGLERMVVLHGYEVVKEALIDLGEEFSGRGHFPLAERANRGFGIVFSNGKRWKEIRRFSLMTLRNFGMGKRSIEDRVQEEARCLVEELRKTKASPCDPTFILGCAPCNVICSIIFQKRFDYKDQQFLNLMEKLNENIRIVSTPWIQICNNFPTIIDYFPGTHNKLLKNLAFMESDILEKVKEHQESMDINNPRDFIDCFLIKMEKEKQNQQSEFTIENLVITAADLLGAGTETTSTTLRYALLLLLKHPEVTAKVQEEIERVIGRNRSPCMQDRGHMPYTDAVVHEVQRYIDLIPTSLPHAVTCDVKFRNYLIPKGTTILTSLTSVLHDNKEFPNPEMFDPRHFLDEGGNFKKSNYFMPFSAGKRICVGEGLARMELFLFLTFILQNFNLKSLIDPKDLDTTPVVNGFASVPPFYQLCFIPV

For this experiment, the target named is Cytochrome P450 2C19 (Homo sapiens) (UniProt P33261). The experiment is described as follows: qHTS Assay for Inhibitors and Substrates of Cytochrome P450 2C19 (AID 899). Note: nearly all actives have a fitted effect of over 60% in size. The settings on record: recombinant CYP2C19, luciferin-H EGE luminescence; series mostly up to 11.4 µM; activity, negative = inhibition: at the top concentration. As to the method:
NIH Molecular Libraries Screening Centers Network [MLSCN]
NIH Chemical Genomics Center [NCGC]
The P450 gene superfamily is involved in the metabolism and clearance of xenobiotics. This assay used human CYP2C19 to measure the hydroxylation of ethylene glycol ester of 6' deoxyluciferin (Luciferin-H EGE; […]) to luciferin. The luciferin is then measured by luminescence after the addition of a luciferase detection reagent. Luciferin-H EGE concentration in the assay was equal to its KM for CYP2C19. Inhibitors and some substrates limit the production of luciferin, and decrease measured luminescence.
NCGC Assay Protocol Summary:
Two uL of enzyme and substrate mix (final concentrations: 5nM CYP2C19, 10uM Luciferin-H EGE, 50mM KPO4) were dispensed into a white, solid bottom 1536-well microtiter plate. 23nL of compound was transferred by a pin tool. The plate was incubated at 37C for 10 min. Two uL of an NADPH regeneration solution (Promega supplied reagent) was dispensed and the reaction was allowed to continue for 60 min at 37C. Then the reaction was stopped by reconstituted luciferin detection buffer. After another 20 min of incubation the plate was read on the ViewLux (Perkin Elmer) at 60 sec exposure and 2x2 binning. This protocol was carried out with Promega-Glo reagents and further information can be found at http://www.promega.com/tbs/tb325/tb325.pdf. Data were normalized to the to AC100 inhibition (57uM ketoconazole).
Keywords: P450, CYP2C19, Luciferase, MLSMR, MLSCN, NIH Roadmap, qHTS, NCGC
With `COc1ccc(OCC2CC3C(CCC(C)C3c3ccc(Br)cc3)C(=O)O2)cc1` (stereo not given), the “activity, negative = inhibition” value was -2.87% (inactive).
Turning to `COC(=O)C1C(C)OC(=O)NC1c1ccccc1` (stereo not given), the “activity, negative = inhibition” value is -16.9% (inactive).
For `COC(=O)NC(/C=C/c1ccccc1)[C@]1(C(C)=O)CCCC1=O` (stereo not given in full), the “activity, negative = inhibition” value is 12.5% (inactive).
In the case of `COC(=O)C1=C2N(Cc3ccccc3)C(C)=C(C(=O)OC)C(c3ccccc3)N2C(=O)[C@](O)(C(=O)OC)C1` (stereo not given in full), the Potency result is “inactive”.
Consider `CCCNC(=O)OC[C@@H]1O[C@H](CCO/N=C2\c3cc(OC)ccc3O[C@H](c3cccc(OC)c3)[C@H]2O)C=C[C@@H]1Oc1ccc(OC)cc1`, for which the Potency is 1580 nM (active).
As for `C[C@@H]1OC2C3=C(C(=O)[C@H]4O[C@@H]4[C@H]3O)[C@@H]1[C@H]1[C@H](C)OC=C3[C@H](O)[C@H]4O[C@H]4/C(=N\OCc4ccccc4)[C@@]321`, the “activity, negative = inhibition” value is 36.2% (inactive).
Take `CCCCCCCC#Cc1ccccc1/C=N/S(=O)C(C)(C)C` (stereo not given): the “activity, negative = inhibition” value is 7.46% (inactive).
For the compound `CC1CCC(C(=O)O)NC1c1ccc(-c2ccco2)cc1` (stereo not given), the “activity, negative = inhibition” value was 20.2% (inactive).
Regarding `CC1CCC(C(=O)O)NC1c1cccc(N2CCCC2=O)c1` (stereo not given), the “activity, negative = inhibition” value is 73.5% (inactive).
As to `CC1(C)OC(C(O)(c2ccccc2)c2ccccc2)C(C(O)(c2ccccc2)c2ccccc2)O1` (stereo not given), the “activity, negative = inhibition” value is 19.9% (inactive).
On to `C=CCOC(=O)C(C(C)=O)C(NC(=O)OC)c1ccc(F)cc1` (stereo not given), for which the Potency is 398 nM (active).
For `CC(=O)OCC1OC(C#CCCCc2ccccc2)C=CC1OC(C)=O` (stereo not given), the “activity, negative = inhibition” value is -1.48% (inactive).
With `CC(=O)c1ccc(OC2C(O)COC2/C=C/c2ccc(Cl)cc2)cc1` (stereo not given), the Potency entry is “inactive”.
`OCC1OC(C#Cc2ccccc2)C=CC1OCc1ccccc1` (stereo not given): the Potency was 12.6 nM (active).
Regarding `CO[C@@H]1COC(=O)[C@H](C)NC(=O)C/C=C\[C@@H](C)[C@@H](NS(=O)(=O)c2ccc(C)cc2)COC(=O)C/C=C\[C@@H]1C`, the “activity, negative = inhibition” value was 71% (inactive).
Regarding `CCCCCCC1=Cc2cc(OC)c(OC)cc2C(C(C(C)=O)C(=O)OC)O1` (stereo not given), the Potency is 3160 nM (active).
On to `C=C(C)CC1(c2ccccc2)Oc2ccccc2-c2nc3cc(Cl)c(Cl)cc3nc21` (stereo not given), for which the “activity, negative = inhibition” value was 55.8% (inactive).
The same measure, in the same setting: the same measure for `C=C(C)C(O)/C=C/CCCCCCC` (stereo not given): 26% (inactive).
Regarding `COC(=O)NC(/C(C(=O)OC)=C(\C)NCc1ccccc1)c1ccc2ccccc2c1` (stereo not given), the Potency was 63.1 nM (active).
For `COc1ccc(/C=C/N(CCc2ccc(OC)c(OC)c2)C(=O)C(F)(F)F)cc1`, the Potency is 79.4 nM (active).
As for `CO[C@@H]1COC(=O)[C@@H](CCSC)NC(=O)C/C=C\[C@@H](C)COC(=O)[C@H](C)NC(=O)C/C=C\[C@H]1C`, the “activity, negative = inhibition” value is 62.1% (inactive).
On to `O=C(O)C1Cc2c([nH]c3ccccc23)C(c2ccccc2)N1` (stereo not given), for which the “activity, negative = inhibition” value was 32.8% (inactive).
As for `CC(C)=NO[C@@H](C)c1cn([C@@H]2COC[C@@H]2O)nn1`, the “activity, negative = inhibition” value is 47.6% (inactive).
Take `CCCCCCC#CC1C=CC(OC(=O)OCC)C(COC(=O)OCC)O1` (stereo not given): the Potency is 2000 nM (active).
On to `C=CCOC(=O)C(C(C)=O)C(NC(=O)OC)c1ccccc1` (stereo not given), for which the Potency is 631 nM (active).
In the case of `CC1CCC2C(=O)N3C(CCC(C)[C@H]3c3cccc(N4CCCC4=O)c3)C(=O)N2C1c1cccc(N2CCCC2=O)c1` (stereo not given in full), the “activity, negative = inhibition” value is 43% (inactive).
For `OCC1OC(C#Cc2ccccc2)C=CC1O` (stereo not given), the Potency entry was “inactive and 631 nM (active)”.
For `C=CCOCC1CN2C(CCC(C)C2c2ccc(Br)cc2)C(=O)O1` (stereo not given), the “activity, negative = inhibition” value was 5.02% (inactive).
With `O=C1C=CC2(OCCCO2)C(Br)=C1`, the “activity, negative = inhibition” value is 41.7% (inactive).
`C=CCC1C=CC(OC(=O)OCC)C(COC(=O)OCC)O1` (stereo not given): the Potency was 794 nM (active).
For the compound `C=CCOC(=O)C(C(=O)CC)C(NC(=O)OC)c1ccc(F)cc1` (stereo not given), the “activity, negative = inhibition” value is -39% (inactive).
As to `CCOC(=O)OCC1OC(c2cc(C)cc(C)c2)C=CC1OC(=O)OCC` (stereo not given), the “activity, negative = inhibition” value is -20.5% (inactive).
In the case of `COCOc1ccc(Br)cc1C(=O)[C@H]1O[C@H]1c1cccc(OC)c1`, the Potency is 63.1 nM (active).
As for `CC1CCC(C(=O)O)NC1c1ccc(C#CCN(C)C)cc1` (stereo not given), the “activity, negative = inhibition” value was 93.9% (inactive).
Take `CC12C=C(/C=C/c3ccccc3)C(C)(C1)C(c1ccccc1)CC2=O` (stereo not given): the Potency was 794 nM (active).
Consider `CC(C)CO/N=C1/C[C@@H](O)[C@@H](O)[C@@H]2[C@@H]3C(=O)N(Cc4ccc5c(c4)OCO5)C(=O)[C@H]3CC[C@H]12`, for which the Potency is 3980 nM (active).
As for `C/C=C/OC(=O)NC(c1ccccc1)[C@@]1(C(=O)OCC)CCCC1=O` (stereo not given in full), the Potency was 25.1 nM (active).
Take `COC(=O)NC(CC(C)=O)c1cccc(C(F)(F)F)c1` (stereo not given): the “activity, negative = inhibition” value is 98.4% (inactive).
In the case of `CO/N=C(/C)CCC(=O)OC[C@@H]1O[C@H](C#Cc2ccccc2)C=C[C@@H]1Oc1ccc(C)cc1`, the Potency is 3980 nM (active).
For the compound `CCCNC(=O)OC[C@@H]1O[C@H](CCO/N=C\[C@@H](C)[C@H](OCc2ccccc2)C(C)C)C=C[C@@H]1Oc1ccc(OC)cc1`, the Potency was 3160 nM (active).
